From PubChem BioAssay AID1159580 (chemical genetic matrix, 2015)
Where “and” joins values, the source holds several entries; their conditions need not be identical. Equal entries are not always repeated. Among all 5,500 compounds or so, about 2,000 (36%) were called active. Not shown: some 18% with an inconclusive outcome. Rule as the data show it: active = normalized growth mostly below about 0.91 (no sharp cut-off); inconclusive = no clear call, values can overlap the other calls; inactive = mostly above about 0.92. Some of the results follow.

Assay: chemical genetic growth profiling, strain panel (AID 1159580);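 also: tested at 20 µM; growth read once vehicle control cultures reached saturation at 30 °C; 1 = growth at the plate median or of vehicle wells; lower values mean less growth of the strain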
Conditions: S. cerevisiae deletion strains, growth OD
[1] = locus YMR263W, strain SAP30, active compounds read low
[2] = locus YMR307W, strain GAS1, active compounds read low
[3] = locus YPL055C, strain LGE1, active compounds read low
[4] = locus YPL241C, strain CIN2, active compounds read low

Measured: normalized growth

CC(C(=O)O)c1ccc(CC2CCCC2=O)cc1 (configuration not stated)
inactive: locus YAL013W, strain DEP1, active compounds read low 0.985 | locus YAL040C, strain CLN3, active compounds read low 0.995 | locus YCL061C, strain MRC1 (second series), active compounds read low 1 | locus YDR363W, strain ESC2, active compounds read low 1 | locus YER002W, strain NOP16, active compounds read low 0.988 | locus YGR078C, strain PAC10, active compounds read low 1.02 | locus YGR229C, strain SMI1, active compounds read low 1.01 | locus YJR075W, strain HOC1, active compounds read low 1.01 | [1] 1 | [2] 0.999 | locus YNL128W, strain TEP1, active compounds read low 0.976 | locus YNL175C, strain NOP13, active compounds read low 1.01 | locus YNL197C, strain WHI3, active compounds read low 1.02 | locus YNL224C, strain SQS1, active compounds read low 0.979 | locus YNL322C, strain KRE1, active compounds read low 1.01 | locus YOR083W, strain WHI5 (second series), active compounds read low 0.981 | [3] 0.974 | [4] 1.01

CC(=O)OC1CCC23C(=O)OC45CCC(C6=CC(=O)OC6)C4(C)CCC2C5CCC3(O)C1 (configuration not stated)
inactive: locus YAL021C, strain ccr4, active compounds read low 1 | locus YAL026C, strain drs2, active compounds read low 0.979 | locus YAL030W, strain snc1, active compounds read low 0.996 | locus YBL061C, strain skt5, active compounds read low 0.975 | locus YBR009C, strain hhf1, active compounds read low 0.998 | locus YBR021W, strain FUR4, active compounds read low 1 | locus YBR023C, strain chs3, active compounds read low 0.991 | locus YBR171W, strain sec66, active compounds read low 0.953 | locus YBR229C, strain ROT2, active compounds read low 1.01 | locus YBR231C, strain swc5, active compounds read low 0.987 | locus YBR279W, strain paf1, active compounds read low 1.01 | locus YCL011C, strain gbp2, active compounds read low 1 | locus YCL016C, strain dcc1, active compounds read low 1.04 | locus YCL029C, strain bik1, active compounds read low 1.02 | locus YCL061C, strain MRC1, active compounds read low 0.997 | locus YCL069W, strain vba3, active compounds read low 0.979 | locus YCR088W, strain abp1, active compounds read low 0.986 | locus YDL005C, strain med2, active compounds read low 0.98 | locus YDL035C, strain GPR1, active compounds read low 1.05 | locus YDL040C, strain nat1, active compounds read low 0.99 | locus YDL074C, strain BRE1, active compounds read low 1.1 | locus YDL101C, strain DUN1, active compounds read low 1.01 | locus YDL185W, strain tfp1, active compounds read low 0.992 | locus YDL192W, strain arf1, active compounds read low 1.03 | locus YDR001C, strain nth1, active compounds read low 0.991 | locus YDR069C, strain doa4, active compounds read low 0.963 | locus YDR101C, strain arx1, active compounds read low 1 | locus YDR137W, strain rgp1, active compounds read low 1.03 | locus YDR159W, strain sac3, active compounds read low 0.961 | locus YDR162C, strain NBP2, active compounds read low 1.03 | locus YDR195W, strain ref2 0.943 | locus YDR297W, strain sur2, active compounds read low 0.987 | locus YDR318W, strain mcm21, active compounds read low 1.02 | locus YDR334W, strain swr1, active compounds read low 0.959 | locus YDR335W, strain msn5, active compounds read low 0.992 | locus YDR388W, active compounds read low 0.998 | locus YDR392W, strain spt3, active compounds read low 0.962 | locus YDR502C, strain sam2, active compounds read low 1.02 | locus YEL003W, strain gim4, active compounds read low 0.988 | locus YEL037C, strain rad23, active compounds read low 0.97 | locus YEL061C, strain CIN8 (second series), active compounds read low 0.981 | locus YER015W, strain faa2, active compounds read low 0.977 | locus YER016W, strain bim1, active compounds read low 0.994 | locus YER110C, active compounds read low 0.997 | locus YER111C, strain swi4, active compounds read low 0.95 | locus YER155C, strain BEM2 (second series), active compounds read low 0.968 | locus YER155C, strain BEM2, active compounds read low 1 | locus YER167W, strain BCK2, active compounds read low 1.01 | locus YFR010W, strain ubp6, active compounds read low 0.959 | locus YGL078C, strain dbp3, active compounds read low 1 | locus YGL086W, strain mad1, active compounds read low 1 | locus YGL167C, strain pmr1, active compounds read low 0.978 | locus YGL173C, strain kem1, active compounds read low 0.972 | locus YGL227W, strain vid30, active compounds read low 0.994 | locus YGL240W, strain doc1, active compounds read low 0.973 | locus YGL248W, strain PDE1, active compounds read low 1.06 | locus YGL253W, strain hxk2, active compounds read low 0.98 | locus YGR135W, strain pre9, active compounds read low 0.997 | locus YGR252W, strain gcn5, active compounds read low 1 | locus YHR013C, strain ard1, active compounds read low 0.994 | locus YHR027C, strain rpn1, active compounds read low 0.971 | locus YHR030C, strain SLT2, active compounds read low 1.02 and 0.956 | locus YHR079C, strain IRE1 (second series), active compounds read low 0.994 | locus YHR079C, strain IRE1, active compounds read low 0.984 | locus YHR094C, strain hxt1, active compounds read low 1 | locus YHR129C, strain ARP1, active compounds read low 1.02 | locus YHR142W, strain chs7, active compounds read low 1.02 | locus YHR200W, strain rpn10, active compounds read low 1.01 | locus YIL066C, strain RNR3, active compounds read low 1.03 | locus YIL073C, strain SPO22, active compounds read low 1.11 | locus YIL125W, strain kgd1, active compounds read low 1.02 | locus YIR030C, strain dcg1, active compounds read low 1 | locus YJL092W, strain hpr5, active compounds read low 0.971 | locus YJL095W, strain BCK1 (second series), active compounds read low 0.96 | locus YJL095W, strain BCK1, active compounds read low 1.08 and 0.965 | locus YJL115W, strain asf1, active compounds read low 0.979 | locus YJL129C, strain trk1, active compounds read low 0.973 | locus YJL134W, strain LCB3, active compounds read low 1.01 | locus YJL154C, strain vps35, active compounds read low 0.988 | locus YJL164C, strain tpk1, active compounds read low 1.04 | locus YJL166W, strain qcr8, active compounds read low 0.977 | locus YJL168C, strain set2, active compounds read low 1.01 | locus YJL187C, strain SWE1 (second series), active compounds read low 1.02 | locus YJR043C, strain POL32, active compounds read low 1.05 | locus YJR066W, strain TOR1, active compounds read low 0.883 | locus YKL009W, strain mrt4, active compounds read low 1.02 | locus YKL068W, active compounds read low 1.01 | locus YKL085W, strain MDH1 (second series), active compounds read low 1 | locus YKL085W, strain MDH1, active compounds read low 1 | locus YKL160W, strain elf1, active compounds read low 1.06 | locus YKR001C, strain vps1, active compounds read low 1.02 | locus YKR026C, strain gcn3, active compounds read low 0.976 | locus YKR091W, strain srl3, active compounds read low 0.994 | locus YLL001W, strain dnm1, active compounds read low 1.01 | locus YLL026W, active compounds read low 0.996 | locus YLL041C, strain sdh2, active compounds read low 0.966 | locus YLR027C, strain aat2, active compounds read low 0.988 | locus YLR039C, strain RIC1, active compounds read low 1.23 | locus YLR058C, strain SHM2, active compounds read low 1.02 | locus YLR102C, strain apc9, active compounds read low 0.994 | locus YLR113W, strain HOG1, active compounds read low 1.01 | locus YLR221C, strain rsa3, active compounds read low 0.981 | locus YLR258W, strain gsy2, active compounds read low 1 | locus YLR262C, strain YPT6 (second series), active compounds read low 1.01 | locus YLR268W, strain sec22, active compounds read low 1.02 | locus YLR320W, strain mms22, active compounds read low 0.988 | locus YLR342W, strain FKS1 (second series), active compounds read low 1.06 | locus YLR342W, strain FKS1, active compounds read low 0.995 | locus YLR357W, strain rsc2, active compounds read low 0.973 | locus YLR370C, strain arc18, active compounds read low 0.986 | locus YLR371W, strain rom2, active compounds read low 1.02 | locus YLR384C, strain iki3, active compounds read low 0.997 | locus YLR418C, strain cdc73, active compounds read low 1.06 | locus YML016C, strain PPZ1, active compounds read low 1.01 | locus YML032C, strain rad52, active compounds read low 1.01 | locus YML120C, strain ndi1, active compounds read low 1.01 | locus YML124C, strain tub3, active compounds read low 1.01 | locus YMR058W, strain fet3, active compounds read low 0.988 | locus YMR078C, strain ctf18, active compounds read low 1.01 | locus YMR125W, strain sto1, active compounds read low 0.992 | locus YMR129W, active compounds read low 0.986 | locus YMR205C, strain PFK2, active compounds read low 1.01 | locus YMR223W, strain ubp8, active compounds read low 1 | locus YMR231W, strain pep5, active compounds read low 0.97 | [1] 1.01 | [2] 1.16 | locus YNL067W, strain RPL9B, active compounds read low 0.999 | locus YNL071W, strain lat1, active compounds read low 0.994 | locus YNL183C, strain NPR1, active compounds read low 0.922 | locus YNL209W, strain ssb2, active compounds read low 0.996 | locus YNL233W, strain BNI4, active compounds read low 1.05 | locus YNL248C, strain rpa49, active compounds read low 0.989 | locus YNL250W, strain rad50, active compounds read low 1.03 | locus YNL271C, strain bni1, active compounds read low 1.02 | locus YNL298W, strain CLA4, active compounds read low 1.01 | locus YNL307C, strain MCK1, active compounds read low 1.02 | locus YNL322C, strain KRE1 (second series), active compounds read low 0.987 | locus YNR049C, strain mso1, active compounds read low 0.967 | locus YNR052C, strain pop2, active compounds read low 0.996 | locus YOL006C, strain TOP1, active compounds read low 1.28 | locus YOL012C, strain htz1 0.952 | locus YOL147C, strain pex11, active compounds read low 1.02 | locus YOR001W, strain rrp6, active compounds read low 0.929 | locus YOR061W, strain CKA2, active compounds read low 1.02 | locus YOR069W, strain VPS5, active compounds read low 1 | locus YOR070C, strain gyp1, active compounds read low 0.982 | locus YOR080W, strain dia2, active compounds read low 0.98 | locus YOR083W, strain WHI5, active compounds read low 1.06 | locus YOR106W, strain vam3, active compounds read low 1.05 | locus YOR136W, strain idh2, active compounds read low 0.997 | locus YOR144C, strain elg1, active compounds read low 1 | locus YOR184W, strain ser1, active compounds read low 1.02 | locus YOR231W, strain MKK1, active compounds read low 0.976 | locus YOR265W, strain rbl2, active compounds read low 0.996 | locus YOR270C, strain vph1, active compounds read low 1 | locus YOR290C, strain snf2, active compounds read low 1.02 | locus YOR316C, strain cot1, active compounds read low 1.02 | locus YPL051W, strain arl3, active compounds read low 0.967 | [3] 1.09 | locus YPL078C, strain atp4, active compounds read low 1.06 | locus YPL106C, strain sse1, active compounds read low 1 | locus YPL240C, strain hsp82, active compounds read low 0.979 | [4] 1.02 | locus YPL256C, strain CLN2, active compounds read low 0.975 | locus YPR119W, strain clb2, active compounds read low 0.999 | locus YPR141C, strain kar3, active compounds read low 0.997 | locus YPR163C, strain tif3, active compounds read low 1.01 | locus YPR167C, strain met16, active compounds read low 1.02 | strain wtn01, active compounds read low 1
